# ± gives the standard deviation.
# Columns and labels:
# Details in all cases: modulator concentration 10 µM
# [1] = test system: RAW-Dual (murine macrophage reporter line); assay: NF-kB reporter (SEAP) activity fold change vs agonist alone; higher = enhanced NF-kB activity
# In short: (§1)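 Compound reached 10 μM final in each well by pin transfer, onto RAW-Dual murine macrophage reporter cells seeded at 50 000 per well in 384-well plates. After 1 hour at 37 °C, the cells were stimulated overnight with a PRR agonist. SEAP in the supernatant was read with QUANTI-Blue at 620 nm absorbance for NF-κB, and Lucia luciferase was read with QUANTI-Luc luminescence for IRF. Each signal was turned into fold change against the mean agonist-only control on the same plate, and two replicate plates were averaged with propagated errors.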
# [2] = test system: RAW-Dual (murine macrophage reporter line); assay: IRF reporter (Lucia luciferase) activity fold change vs agonist alone; higher = enhanced IRF activity
# In short: as §1
# [3] = test system: RAW-Dual (murine macrophage reporter line); assay: viability score (confluency relative to resting cells, overnight) (fraction); higher = more viable, active = viable (0.7 or more)
# In short: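 RAW-Dual macrophages in 384-well plates were incubated overnight with compound, final concentration 10 μM. Confluency images from IncuCyte were processed in IncuCyte software into two masks covering all imaged wells. The viability score is each well's confluency relative to resting cells, and a compound met the cutoff when both masks exceeded 70% of resting cells.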
# [4] = agonist: CpG ODN 1826 0.5 ug/mL
SMILES,"NF-kB reporter [1, 4]",NF-kB reporter ([1]; agonist: LPS 0.1 ug/mL),NF-kB reporter ([1]; agonist: MPLA […]),IRF reporter ([2]; agonist: 3'3'-cGAMP 10 ug/mL),IRF reporter ([2]; agonist: LPS 0.1 ug/mL),IRF reporter ([2]; agonist: MPLA […]),viability score [3]
CNc1ccc([N+](=O)[O-])cc1-n1cnc(-c2ccc([N+](=O)[O-])cc2)c1,0.853 ± 0.068,0.807 ± 0.038,1.37 ± 0.12,1.02 ± 0.046,1.41 ± 0.082,1.58 ± 0.15,1.02 (active)
Clc1ccc(Cn2c(CN3CCCC3)nc3ccccc32)cc1 [Prestw-227],0.369 ± 0.076,1.12 ± 0.1,1.06 ± 0.14,0.682 ± 0.038,1.07 ± 0.1,1.37 ± 0.18,0.787 (active)
COCCOC(=O)C1=C(C)NC(=S)NC1c1ccccc1OC (stereo not given),1.03 ± 0.098,0.995 ± 0.056,0.956 ± 0.11,0.964 ± 0.039,1.38 ± 0.095,1.19 ± 0.22,1.01 (active)
O=C(Cn1ccnc1[N+](=O)[O-])NCCO [Prestw-649],1.09 ± 0.081,1.01 ± 0.12,1.05 ± 0.03,1.09 ± 0.16,0.982 ± 0.11,0.994 ± 0.15,1 (active)
C[C@@H]1COC(Nc2ccc3ncnc(Nc4ccc(OCc5nccs5)c(Cl)c4)c3c2)=N1,0.381 ± 0.07,0.881 ± 0.17,0.84 ± 0.065,0.186 ± 0.023,0.833 ± 0.2,1.27 ± 0.23,0.595 (inactive)
O=C(O)c1cc(O)c2ccccc2n1,1.23 ± 0.3,1.13 ± 0.11,1 ± 0.064,1.01 ± 0.057,1.21 ± 0.14,1.38 ± 0.14,0.991 (active)
CCOc1ccc(C=Nc2cccc3ncccc23)cc1,0.971 ± 0.084,1.02 ± 0.067,0.958 ± 0.077,0.424 ± 0.019,1.15 ± 0.11,0.979 ± 0.095,1 (active)
COC(=O)CSc1ccc2nnc(-c3ccc(F)cc3)n2n1,1.12 ± 0.088,1.1 ± 0.057,1.06 ± 0.023,0.71 ± 0.05,0.719 ± 0.042,0.803 ± 0.069,1 (active)
Cc1ccccc1C(=O)Nc1ccc(C(=O)N2CCCC(O)c3cc(Cl)ccc32)c(C)c1 (stereo not given),1.02 ± 0.2,1.09 ± 0.15,0.92 ± 0.056,0.601 ± 0.019,1.04 ± 0.29,1.07 ± 0.13,0.998 (active)
CC(=O)Nc1cccs1,1.09 ± 0.14,1.06 ± 0.072,0.986 ± 0.035,0.944 ± 0.12,1.07 ± 0.11,1.04 ± 0.078,0.998 (active)
CCOc1cc2ncc(C#N)c(Nc3ccc(F)c(Cl)c3)c2cc1NC(=O)/C=C/CN(C)C,0.714 ± 0.27,0.512 ± 0.048,0.445 ± 0.097,0.158 ± 0.019,0.374 ± 0.04,0.22 ± 0.019,0.968 (active)
O=C(Cn1nc(S(=O)(=O)c2cccc(F)c2)ccc1=O)N1CCc2ccccc2C1,1.03 ± 0.097,1.07 ± 0.085,0.921 ± 0.053,1.02 ± 0.051,1.29 ± 0.1,1.14 ± 0.21,1 (active)
Cc1cc(/C=C/C#N)cc(C)c1Nc1ccnc(Nc2ccc(C#N)cc2)n1,0.602 ± 0.17,0.605 ± 0.044,1.3 ± 0.12,0.209 ± 0.014,0.662 ± 0.071,0.886 ± 0.13,0.985 (active)
O=C(Cc1ccc(NC(=O)c2ccc(OC(F)(F)F)cc2)cc1)NCC(F)(F)F,1.22 ± 0.094,1.04 ± 0.12,0.994 ± 0.031,0.984 ± 0.055,1.03 ± 0.077,1.04 ± 0.18,0.999 (active)
O=C(C(Cl)Cl)N1CCN(Cc2ccccc2)CC1,0.881 ± 0.068,0.67 ± 0.077,0.709 ± 0.072,0.712 ± 0.032,1.25 ± 0.18,1.28 ± 0.24,1.01 (active)
